Measured values: PubChem BioAssay AID540256 (National Center for Advancing Translational Sciences (NCATS), 2011)
Among all 300,000 compounds or so, about 3,700 (1.2%) were called active. Another 20% or so got no clear call; they are omitted. The sample as a whole holds a higher share of actives than the screen did. Unmarked numbers belong to inactive results. Calls come from the whole dose curve; tested in HEK293 cells.

Assay: qHTS for Inhibitors of binding or entry into cells for Lassa Virus; note: nearly all actives have a fitted effect of over 50% in size
Conditions: Lassa virus pseudotype entry inhibition, cell reporter; series mostly up to 37.9 µM; activity change, negative = inhibition: at the top concentration
% is set by controls: 0 for no effect and ±100 for the full control effect; potency is the fitted concentration of half-maximal effect.

Compound	Potency	activity change, negative = inhibition
Cc1cc(C(=O)N/N=C/c2ccccn2)c2ccccc2n1		-2.77% [at 46.1 µM]
O=C(NCCS(=O)(=O)N1CCN(c2ccc(F)cc2)CC1)c1ccc2c(c1)OCO2		-11.9%
Cc1ccc2nc(CNC(=O)c3ccccc3)[nH]c2c1		8.7% [at 46.1 µM]
O=C(NCCSCc1ccccc1)c1ccc(Cl)c(S(=O)(=O)N2CCOCC2)c1		2.76%
N#C/C(=C/c1ccc(N2CCCCC2)o1)C(=O)NCCc1c[nH]c2ccccc12	7.08 µM (active)	
Cc1noc(COc2ccccc2OCC(O)CNC(C)(C)C)n1 (stereo not drawn)		-8.37%
CC(Sc1nncn1C)C(=O)NCCC1=CCCCC1 (stereo not drawn)		16.2% [at 46.1 µM]
COc1ccc(Nc2nc(-c3ccccc3)cs2)cc1	20.6 µM (active)	
O=C(CSc1nc2[nH]ncc2c(=O)n1-c1ccccc1)N1CCCc2ccccc21		13.2%
CCOC(=O)CC1C(=O)NCCN1c1nc2c(C)cccn2c(=O)c1/C=C1\SC(=S)N(C(C)CC)C1=O (stereo not drawn)	6.31 µM (active)	
O=C(Nc1cc(S(=O)(=O)N2CCCCC2)ccc1Cl)C1COc2ccccc2O1 (stereo not drawn)		-24.8%
CCCN(CCC)c1nc2c(C)cccn2c(=O)c1/C=C1/SC(=S)N(Cc2ccco2)C1=O		-2.89% [at 46.1 µM]
O=C(COc1ccc(S(=O)(=O)N2CCOCC2)cc1Cl)N1CCOCC1		0.861%
COc1ccc(/C=C(/NC(=O)c2ccco2)C(=O)Nc2ccc(C(C)=O)cc2)cc1		-17.3%
Cc1ccc(NC(=O)c2ccc(CSc3ncnc4nc[nH]c34)cc2)c(C)c1	17.8 µM (active)	
CCOC(=O)c1c(NC(=O)C2(C)Cc3ccccc3C(=O)O2)sc2c1CCCC2 (stereo not drawn)		-9.46%
CC(C)OCCCNC(=O)CN1C(=O)/C(=C/c2ccccc2F)Oc2ccccc21		1.39% [at 46.1 µM]
COc1ccc(C(=O)C(C)OC(=O)c2cccc(S(=O)(=O)Nc3c(C)n(C)n(-c4ccccc4)c3=O)c2)cc1 (stereo not drawn)		-2.92%
Cc1[nH]c2ccccc2c1C(=O)C(C)Sc1nnc(C2CC2)o1 (stereo not drawn)		-4.65%
O=C1CCN(C(=S)NCCc2ccccc2)CC1		4.58%
CCOc1ccc(Br)cc1S(=O)(=O)Nc1ccc(S(=O)(=O)Nc2cc(C)on2)cc1		9.12% [at 46.1 µM]
Cc1nc(N2CCOCC2)c2c(C)c(C(=O)Nc3ccc(C(F)(F)F)cc3)sc2n1	2.24 µM (active)	
Cc1ccc(S(=O)(=O)N2CCC(C(=O)N3CCCCCCC3)CC2)cc1		-28.9%
COc1ccc(C(=O)ON=C2c3ccccc3-c3ccccc32)cc1OC		21.5%
O=C(/C=C/c1cccc([N+](=O)[O-])c1)OCC(=O)N1CCOCC1		-4.28%
Cc1ccc(-c2csc(NC(=O)c3cccs3)n2)cc1		0.307%
NC(=S)NN=C1CCCC(C(F)(F)F)C1 (stereo not drawn)		8.5%

Compound	Potency	activity change, negative = inhibition
COc1ccc(Cc2nc3ccc(C(=O)NCC4CCOCC4)cc3o2)cc1OC		15.9%
COC(=O)CNC(=O)c1ccc(OC2CCN(C(=O)C3CC3)CC2)cc1		11.7% [at 46.1 µM]
CC1CCN(C(=O)CCc2nnc3ccc(NCc4ccco4)nn23)CC1		10.6% [at 46.1 µM]
C=CCN(CC=C)S(=O)(=O)c1ccc(C(=O)Nc2sc3c(c2C(N)=O)CCCCC3)cc1		-29.3%
COc1ccc(C(CCN(Cc2ccc(OC)c(OC)c2)C(=O)CCl)c2ccccc2)cc1 (stereo not drawn)	10 µM (active)	
O=C(O)c1ccc(NN=CC2=C(N3CCOCC3)/C(=C/c3ccccc3)CC2)cc1		-15.5%
CN(C)c1ccc(NC(=S)N(CCc2ccccc2)C2CC(=O)N(c3c(Cl)cccc3Cl)C2=O)cc1 (stereo not drawn)	3.55 µM (active)	
Cc1cccc(N2CCN(C(=O)Cn3ncc4c5ccccc5n(C)c4c3=O)CC2C)c1 (stereo not drawn)		8.45% [at 46.1 µM]
CN1CCCC(OC(=O)COc2ccc(Br)cc2)C1 (stereo not drawn)		-3.81%
CSc1ncccc1C(=O)NCC(c1ccco1)N1CCCCC1 (stereo not drawn)		1.83%
CNC(=S)N1CCN(c2ccccn2)CC1		5.69%
O=C(NC1CC1)c1ccc(-c2ccccc2)cc1		17.2%
O=C(Nc1ccc(NC(=O)c2ccccc2F)cc1)c1ccccc1F		-13%
CCc1nn(CCCC(=O)Nc2ccc(C)c(C)c2)c(=O)c2cc3occc3n12		-0.66% [at 46.1 µM]
COc1ccc2c(CNCCc3ccccc3C)c(C(=O)O)n(Cc3ccccc3C)c2c1		-8.31% [at 46.1 µM]
COc1ccccc1C(=O)Nc1ccccc1C(=O)Nc1ccccc1		7.61%
O=C(Nc1ccc(O)cc1)c1ccc(NC(=O)c2ccco2)cc1		18.5%
CSc1ncc(C(=O)Nc2ccc(C)cc2C)c(C)n1		4.12% [at 46.1 µM]
COc1ccc(/C=C2/CCCc3ccccc3C2=O)cc1		-3.13%
COc1cccc(C=CC(=O)C=CC=Cc2ccccc2)c1		8.13% [at 46.1 µM]
Cc1cc(C)nc(Nc2n[nH]c(-c3ccccc3N)n2)n1	6.31 µM (active)	
CC(C)(C)c1ccc(C(=O)NCC(c2ccco2)S(=O)(=O)c2ccc(F)cc2)cc1 (stereo not drawn)	12.6 µM (active)	
CC1(C)N=C(N)NC(Nc2ccc(Cl)cc2)=N1		7.27% [at 46.1 µM]
Cc1cccc(N2CCN(C(=O)CCn3c(=O)c4cccn4c4cccnc43)CC2C)c1 (stereo not drawn)	7.94 µM (active)	
CC(=NNC(=O)c1ccc2nc[nH]c2c1)c1ccc(Br)cc1		-8.19% [at 46.1 µM]
N#C/C(=C\c1ccc(O)c(O)c1)C(=O)NCc1ccccc1		1.83%
